Test results published in PubChem BioAssay.
Activity calls are given as the source filed them.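 How the source made its calls: active means inhibition at or above 50% relative to wild type and mutant plate controls; inactive means inhibition below 50%.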

Assay: inhibitors of Chlamydomonas gravitaxis, primary screen, whole organism, Chlamydomonas reinhardtii, WT vs cilia-less mutant, absorbance, 96-well (AID 463189);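 further: 0% = wild type cc124 cells in DMSO and 100% = ciliumless bld1 mutant cells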
Settings: OD600 absorbance, 2 days, at 10 µM, hits give high values

inhibition, inactive:
NC(=O)CC[C@H](N)C(=O)O -13.2%
Cc1ccc([N+](=O)[O-])cc1S(=O)(=O)N(C)C -11.4%
CC(C)C[C@H](N)CSSC[C@@H](N)CC(C)C 6.54%
COc1ccccc1NC(=O)Nc1nc(-c2cccnc2)nc2ccccc12 -0.831%
N#C/C(=C\c1c[nH]c2ccccc12)C(=O)c1ccc(O)c(O)c1 4.95%
Cc1cccc(C(=O)NCN2CCN(c3ccccc3C#N)CC2)c1 0.075%
COc1cccc2c1[C@@H]1CN(CCCCn3c(=O)[nH]c4c(sc5ncc(-c6ccccc6)nc54)c3=O)C[C@@H]1CO2 4.24%
C[N+](C)(C)CCC(=O)c1cccc2ccccc12 7.13%
NC(=NCc1ccc(Cl)c(Cl)c1)NC(=O)c1nc(Cl)c(N)nc1N 7.67%
COC(=O)C1=C(C)NC(C)=C([N+](=O)[O-])C1c1ccccc1C(F)(F)F (centres undefined) 5.83%
COc1cc2c(CCNC(C)=O)c[nH]c2cc1Cl 4.11%
CC[C@H](C)C(=O)O[C@H]1CCC=C2C=C[C@H](C)[C@H](CC[C@@H]3C[C@@H](O)CC(=O)O3)[C@H]21 9.46%
NNCCc1ccccc1 3.74%
O=c1ccc2ccc(O)c(O)c2o1 -4.31%
NCC(O)C1CCCCCCC1 (centres undefined) 2.73%
CCCCS(=N)(=O)CC[C@H](N)C(=O)O (some centres undefined) -0.592%
CNc1ncnc2c1ncn2[C@H]1C[C@H](OP(=O)(O)O)[C@@H](COP(=O)(O)O)O1 1.24%
O=c1[nH]cnc2[nH]ncc12 6.04%
O=C(O)c1cc(=O)c2c(Cl)cc(Cl)cc2[nH]1 2.38%
c1ccc([C@H]2CN3CCSC3=N2)cc1 -1.39%
Nc1c(S(=O)(=O)O)cc(Nc2ccc(Nc3nc(Cl)nc(Nc4ccc(S(=O)(=O)O)cc4)n3)c(S(=O)(=O)O)c2)c2c1C(=O)c1ccccc1C2=O 8.09%
Nc1cc(Cl)c(NC2=NCCN2)c(Cl)c1 -3.5%
N[C@@H](CC(=O)O)C(=O)O 4.32%
COc1ccccc1N1CCN(CCCCNS(=O)(=O)c2cccc3c(N(C)C)cccc23)CC1 -0.327%
